According to PubChem BioAssay AID449 (The Scripps Research Institute Molecular Screening Center, 2006):
Among all 56,000 compounds or so, about 320 (0.57%) were called active.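 Rule for the calls: active = activation above a cutoff set at the mean activation of all tested compounds plus 3 SD (cut at about 54% in these data); inactive = the rest, inconclusive results apart.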 The sample as a whole holds a higher share of actives than the screen did.

Molecular target: Sphingosine 1-phosphate receptor 1 (Homo sapiens) (UniProt P21453)
Assay: activation or potentiation of human S1P1 signaling – cell-based, primary and confirmation screens, CRE-bla reporter, primary screen (AID 449);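 note: forskolin at 4 µM as EC80 and the EC20 agonist is SEW2871; 100% = SEW2871 at its EC100 plus forskolin at EC80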
Settings: S1P1 CRE-bla cells, forskolin, beta-lactamase FRET, potentiator mode, at 9.5 µM, stronger effect = higher value, 100% = saturating reference agonist, 0% = basal, S1P1 agonist co-added at EC20, 2 nM
[1] = measured here: confirmation screen, triplicate average

Sequence of Sphingosine 1-phosphate receptor 1 (Homo sapiens) (P21453 whole entry, looked up): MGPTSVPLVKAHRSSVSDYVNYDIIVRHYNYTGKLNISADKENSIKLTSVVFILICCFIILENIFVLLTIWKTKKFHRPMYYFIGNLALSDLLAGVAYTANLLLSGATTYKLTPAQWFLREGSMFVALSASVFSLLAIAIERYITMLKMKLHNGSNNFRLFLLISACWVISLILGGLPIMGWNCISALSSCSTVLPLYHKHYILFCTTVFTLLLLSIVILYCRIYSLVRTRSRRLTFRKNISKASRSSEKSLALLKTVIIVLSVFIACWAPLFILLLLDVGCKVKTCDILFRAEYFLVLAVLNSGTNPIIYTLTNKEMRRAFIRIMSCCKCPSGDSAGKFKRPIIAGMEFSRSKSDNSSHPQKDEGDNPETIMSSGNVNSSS

Row | Compound | activation | activation [1] [%]
1 | C#CCN1CC(C)/C(=N/O)CC1C (configuration not stated) | -13.4% (inactive) | –
2 | COc1ccccc1N1CCN(Cc2nnnn2CCc2ccccc2)CC1 | -1.7% (inactive) | –
3 | CC(=O)N1CCN(C(=O)c2cccc(S(=O)(=O)Nc3ccc(C)cc3)c2)CC1 | -12.2% (inactive) | –
4 | CCOc1ncccc1C(=O)OCc1cn2cc(Cl)ccc2n1 | -55.2% (inactive) | –
5 | COc1ccc(N2C(=O)C3CCCN3C2c2cccc(OC)c2)cc1 (configuration not stated) | 5.4% (inactive) | –
6 | C=CCSc1nnc(Cn2c(=O)sc3ccccc32)n1C | -13.4% (inactive) | –
7 | COC(=O)c1ccc2c(=O)n(CC3CCCO3)c(=S)[nH]c2c1 (configuration not stated) | -12.1% (inactive) | –
8 | CC12CCC(C(=O)N(CCC#N)CCC#N)(CC1=O)C2(C)C (configuration not stated) | -0.9% (inactive) | –
9 | O=C1CC(c2cccc(Br)c2)C2=C(CCCC2=O)N1 (configuration not stated) | -6.5% (inactive) | –
10 | c1ccc2c(c1)OCC(CNc1ncnc3nc[nH]c13)O2 (configuration not stated) | 23.9% (inactive) | –
11 | c1csc(-c2cn3c(n2)SCC3)c1 | -25.6% (inactive) | –
12 | N/C(=N\c1nc2ccccc2o1)NC(=O)C(Cc1ccccc1)N1C(=O)c2ccccc2C1=O (configuration not stated) | -12% (inactive) | –
13 | COc1ccc(OCC(=O)OCC(=O)Nc2ccc(S(=O)(=O)N3CCCCC3)cc2)cc1 | -8.9% (inactive) | –
14 | CCNC(=O)N1CCNC(=O)C1CC(=O)Nc1ccc(C(=O)OCC)cc1 (configuration not stated) | -11.5% (inactive) | –
15 | COCCOC(=O)C1=C(C)N=c2s/c(=C\c3cccs3)c(=O)n2C1c1cccs1 (configuration not stated) | 2.2% (inactive) | –
16 | O=C(CSCc1cccs1)N1CCCC1 | -22.9% (inactive) | –
17 | COc1ncnc2sc3c(c12)CCCC3 | -21.1% (inactive) | –

Row | Compound | activation | activation [1] [%]
18 | CC(C)Cc1cc(C(=O)NCCc2ccccc2)no1 | 20.9% (inactive) | –
19 | CC1CSc2nnc(CCc3ccccc3)n21 (configuration not stated) | -14.3% (inactive) | –
20 | Cc1nc2ccc(S(=O)(=O)NC(C(=O)N3CCCCCC3)C(C)C)cc2s1 (configuration not stated) | -9.8% (inactive) | –
21 | COC(=O)c1ccc(S(=O)(=O)c2ccc(C(=O)OC)s2)s1 | 1.7% (inactive) | –
22 | CCc1ccccc1N(CC(=O)NCCSCc1ccco1)S(C)(=O)=O | -204% (inactive) | –
23 | O=C(NC1CCN(Cc2ccccc2)CC1)c1ccccc1F | -25.4% (inactive) | –
24 | O=c1c(-c2ccc3c(c2)OCCO3)c(C(F)(F)F)oc2cc(O)cc(O)c12 | 84% (active) | 95.4
25 | Cc1ccsc1C(=O)OCC(=O)c1cc(C)n(CC2CCCO2)c1C (configuration not stated) | 57% (active) | 84.7
26 | CCOC(=O)C1CCCN(C(=O)Cn2ncc3c(=O)oc4ccc(C)cc4c32)C1 (configuration not stated) | -8.1% (inactive) | –
27 | Cc1nc2c(c(=O)n1Cc1ccco1)c1nc3ccccc3nc1n2Cc1ccccc1 | 2.5% (inactive) | –
28 | CCOC(=O)CSC1=C(C#N)C(c2ccco2)C(C(=O)OCc2ccccc2)=C(C)N1 (configuration not stated) | 11.9% (inactive) | –
29 | CCOC(=O)N1CCN(C(=O)C2CCCN(c3ncnc4c3sc3cccc(F)c34)C2)CC1 (configuration not stated) | -8.7% (inactive) | –
30 | Cc1ccccc1OCC(=O)Nc1ccc(N2CCN(C(=O)C(C)C)CC2)c(Cl)c1 | 92.5% (active) | 68.2
31 | CCN(CC)P(=O)(C(NC(=O)OC)C(F)(F)C(F)(F)C(F)(F)C(F)F)N(CC)CC (configuration not stated) | 2.6% (inactive) | –
32 | CCSC(C)CC1C/C(=N/O)c2c(C)noc2C1 (configuration not stated) | -5.8% (inactive) | –
33 | CCc1ccc(N(CC)c2ncnc3nc[nH]c23)cc1 | 56.5% (active) | 57.4
